# Screening data from PubChem BioAssay.
# HCV inhibitor: qHTS Assay for Inhibitors of Hepatitis C Virus (HCV). Potency, µM (series often up to 41.8 µM), for the others: at the top dose activity change, negative = inhibition, actives largely listed as inhibitors. Huh7.5.1 HCVcc-Cre infection, luciferase reporter, 44 h. actives 3.4% (n = 340,000); active = well fitted inhibition curve with a large enough effect; inconclusive = small, poorly fitted or top-dose-only effect, or another doubt; inactive = no such curve, though single readings can be large or run the other way; note: potency is the fitted concentration of half-maximal effect
#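 1,000 cells/well; 4 h culture; + compound; + HCVcc-Cre (~0.5 moi); 44 h; luciferase substrate, RT 15 min; read 15 sec.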
# FMDV antiviral: High Throughput Screening for Foot and Mouth Disease Virus Antivirals | FMDV antiviral cell-based qHTS | Potency, µM (highest dose often 57.9 µM), without a hit: top-dose activity change, negative = inhibition, most hits filed as inhibitors | actives 1.2% (n = 410,000); calls by dose curve; tested in HEK293T cells; note: read-out not given here; potency is the fitted concentration of half-maximal effect; nearly all actives have a fitted effect of over 45% in size
# MARV entry inh: qHTS for inhibitors of binding or entry into cells for Marburg Virus; Marburg virus pseudotyped entry inhibition, cell reporter; AID 540276, 2011; Potency, µM (series often up to 37.8 µM), inactives show top-dose activity change, negative = inhibition, usual class: inhibitors; actives 1.8% (n = 300,000); calls by dose curve; tested in HEK293 cells; note: potency is the fitted concentration of half-maximal effect
# Lassa entry inh: qHTS for Inhibitors of binding or entry into cells for Lassa Virus. actives 1.2% (n = 300,000). Lassa virus pseudotype entry inhibition, cell reporter. Potency, µM (titrated, usually from 37.9 µM), for the others: top-dose activity change, negative = inhibition, most hits filed as inhibitors. AID 540256, 2011; calls by dose curve; tested in HEK293 cells; note: potency is the fitted concentration of half-maximal effect; nearly all actives have a fitted effect of over 50% in size
# HCMV antiviral: qHTS Assay for inhibitors of the human cytomegalovirus (HCMV); HFF cells, HCMV-luciferase reporter, 72 h; hits give low values; activity change, negative = inhibition, % at 57.5 µM; actives 4.5% (n = 410,000); in the data active = activity change below about -60%; inconclusive = no clear call, values can overlap the other calls; inactive = above about -39%
#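 Human foreskin fibroblasts infected with luciferase-reporter HCMV at MOI 1 PFU/cell, compounds at two doses. Luciferase measured 72 h post infection; normalized to buffer-only basal and Salinomycin (10uM) controls.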
# Starred values were filed as active, the others as inactive; ? = inconclusive; . = not tested or not shown; ! = not confirmed by another sample; [ ] = dose if it differs, or a comment. In the library only some 7.9% were active in any assay of this set; here they are far more common. % is set by controls: 0 for no effect and ±100 for the full control effect.
SMILES,HCV inhibitor,FMDV antiviral,MARV entry inh,Lassa entry inh,HCMV antiviral
COc1cc2c(cc1NC(=O)COC(=O)CNC(=O)c1ccccc1)oc1ccccc12,10µM*,56%,-10%[46.1 µM],24%,?
CCC(=O)N1CCc2cc(Br)cc(S(=O)(=O)CCC(=O)NCCOC)c21,22%,1%,1%,15%,-84*
Cc1cccc(CC(=O)NC2CC(=O)N(c3cccc(F)c3)C2)c1 (stereo not drawn),.,0%,.,16%[46.1 µM],14
Cc1ccc(C(=O)NCCC2=CCCCC2)cc1S(=O)(=O)N1CCOCC1,-27%,18%,?,-4%[46.1 µM],-18
Fc1ccc(C2c3[nH]c4ccccc4c3CCN2Cc2cccn2-c2ncccn2)cc1 (stereo not drawn),?,-1%,?,?,-91*
CCCSc1nnc(-c2cccc(S(=O)(=O)N(C)C)c2)n1-c1cc(OC)ccc1OC,-10%,16%,-3%,-5%,-62*
O=C(c1ccco1)N(CCC(c1ccccc1)c1ccco1)Cc1ccco1 (stereo not drawn),25%,?,?,-29%,12
CCOC(=O)c1c(C)n(C)c2cc(Br)c(C(=O)OC)cc12,10µM*,-18%,?,-4%,11
OC(COc1ccc2cc(Br)ccc2c1)CN1CCCC1 (stereo not drawn),4.5µM*,-7%,8.2µM*,0%,-6
Cc1c(C(=O)NCC2COc3ccccc3O2)oc2ccc(S(=O)(=O)N3CC(C)CC(C)C3)cc12 (stereo not drawn),?,.,?,-30%,-16
CCN1C(=O)c2ccccc2S(=O)c2ccc(C(=O)N3CCN(c4ccccc4OC)CC3)cc21 (stereo not drawn),.,-14%,5%[46.1 µM],?,19
CCOC(=O)C(=Cc1ccc(-n2ccnc2)cc1)C(=O)OCC,?,22µM*,?,?,-86*
CCC(=O)c1cc2c(cc1NC(=O)c1ccccc1F)OCCO2,.,-12%,7%[46.1 µM],-21%[46.1 µM],-14
O=C(Oc1ccc(Br)cc1C(=O)/C=C/c1ccccc1F)c1ccco1,10µM*,?,?,?,-78*
CC(=O)[C@@]1(C)OC(N)=C(C#N)[C@@H](c2ccccc2)C1(C#N)C#N,.,.,0%,.,.
Cc1nn(-c2ccccc2)c(C)c1NC(=O)COC(=O)c1ccc(NC(=O)CC#N)cc1,1%,-30%,22%,?,-68*
c1csc(-c2csc3nc(CN4CCOCC4)nc(NCc4ccc5c(c4)OCO5)c23)c1,?,?,18µM*,-13%,-23
O=C(Cc1ccc2c(c1)OCO2)N1CCOc2ccc(CN3CCOCC3)cc2C1,.,10%,.,.,.
CCc1ccc(NC(=O)CSC2=C(C#N)[C@H](c3ccco3)C3=C(CCCC3=O)N2)cc1,.,.,-29%,.,.
Cc1nn(C(=O)c2cccc(F)c2)c(C)c1S(=O)(=O)N1CCCCCC1,.,-1%,.,-3%[46.1 µM],-91*
COc1ccccc1NS(=O)(=O)c1cc(C(=O)NCc2ccco2)ccc1C,-16%,36%,1%,-17%,-15
CCCN(C(=O)Cn1c(=O)oc2cc(Cl)ccc21)c1ccc(C(C)C)cc1,.,-12%,-8%[46.1 µM],-19%[46.1 µM],-29
Cc1cc(NC(=O)NC(=O)c2cccc(OC(F)(F)C(F)F)c2)n[nH]1,-8%,38%,11%,11%,24
Cc1ccc(C(CNS(=O)(=O)c2ccccc2)N2CCN(C)CC2)cc1 (stereo not drawn),-14%,18%,1%,21%,-14
COc1ccc(-c2csc(Nc3ccccc3)[n+]2CC(O)c2ccc([N+](=O)[O-])cc2)cc1 (stereo not drawn),8.9µM*,?,.,.,8
SMILES,HCV inhibitor,FMDV antiviral,MARV entry inh,Lassa entry inh,HCMV antiviral
CC(C)C(=O)NC(=S)Nc1ccc(CN2CCOCC2)cc1,12%,13%,.,.,-9
COc1cc2ncn(-c3cc(OCCc4ccccc4)c(C(N)=O)s3)c2cc1OC,.,.,.,18µM*,.
COc1cc2c(c(OC)c1OC)-c1ccc(C(=O)O)cc1[C@@H](NC(C)=O)CC2,.,-3%,.,.,-16
COCc1c(C(=O)NC2CCCCCC2)cnn1-c1nccc(-c2cc(C)sc2C)n1,.,50%,.,.,.
COc1ccc(C(=O)ON=C2C=C(C)C(=O)C(C)=C2)cc1,14%,2%,.,.,-76*
C[C@@H]1O[C@@H](O[C@H]2C[C@@H](O)[C@]3(CO)[C@H]4[C@H](O)C[C@]5(C)[C@@H](C6COC(=O)C6)CC[C@]5(O)[C@@H]4CC[C@]3(O)C2)[C@H](O)[C@H](O)[C@H]1O (stereo partly drawn),1µM*!,?,?,1.6µM*,-97*
COc1ccc2c(OC)cc(-c3ccccc3)nc2c1,10µM*,-12%,-12%,0%,-5
CCCc1cc(=O)oc2cc(C)c3c(C(C)(C)C)coc3c12,.,?,?,4%[46.1 µM],5
Cc1ccc(NC(=O)N2CCN(Cc3nc4ccc(C)cc4o3)CC2)cc1,.,-28%,.,-5%[46.1 µM],-9
COC(=O)c1ccc2nc(-c3ccc4c(c3)OCO4)cn2c1,1%,0%,?,2µM*,-9
Cc1ccc(C)c(S(=O)(=O)c2cn(C)c3cc(N4CCCCC4C)c(F)cc3c2=O)c1 (stereo not drawn),.,-6%,.,-4%[46.1 µM],-15
CCN(CC)C(=O)CSc1nnc2nnc3cc(C)ccc3n12,4%,-18%,-13%[46.1 µM],3%[46.1 µM],-67*
COc1ccc(-c2cc(C(F)(F)F)nc(N3CCOCC3)n2)cc1OC,3.2µM*,0%,-27%,-7%,4
COc1ccc(N2C(=O)[C@@H]3C[C@H]2CN3Cc2ccc3nccnc3c2)cc1Cl,.,-14%,.,.,.
O=C(Sc1cccc2cccnc12)c1ccc(F)cc1,.,.,.,.,-100*
CC(Sc1nnc(-c2cccnc2)n1-c1ccccc1F)C(=O)N1CCCc2ccccc21 (stereo not drawn),6%,.,-1%,.,-65*
CCOC(=O)Cn1c(=O)n(CC2CCCO2)c2nc(-c3ccccc3OC)nc(C(N)=O)c21 (stereo not drawn),.,?,.,28%[46.1 µM],47
O=C(CN1C(=O)CCc2cc(S(=O)(=O)N3CCCCC3)ccc21)NCc1ccc(Cl)cc1,.,-13%,.,?,3
COc1ccc(OC)c(CCNC(=O)c2cnn(-c3ccccc3)c2-n2cccc2)c1,.,0%,?,-4%[46.1 µM],-90*
COc1ccccc1C(=O)Nc1cc(Cl)ccc1-n1cncn1,?,-12%,-3%[46.1 µM],-10%[46.1 µM],42
CCc1ccc(C(=O)N/N=C/c2ccncc2)s1,13µM*,56%,.,.,38
COc1ccc(OC(C)C(=O)Nc2ccc([N+](=O)[O-])cc2)cc1 (stereo not drawn),1%,?,-29%[46.1 µM],?,-7
CCCn1nc(C(=O)Nc2ccc3nc(N4CCOCC4)sc3c2)ccc1=O,?,13µM*,?,?,-76*
c1ccc(CNc2ncnc3ccc(-c4ccc5c(c4)OCO5)cc23)cc1,.,3%,.,.,.
COC(=O)C1=C(c2ccccc2OCc2ccccc2)C[C@@H]2CC[C@H]1N2C(=O)NCc1ccc([N+](=O)[O-])cc1,13µM*,-14%,.,.,15
